Data from PubChem BioAssay (NCI).
This is part of a sample that, as a whole, favours compounds with a hit. Of some 83,000 tested, about 20% had one in any assay.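 96-well plates, one dose, 48 hours. Percent growth reported; active if below 10.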 Active and inactive are the calls of the source.

Tests used:
Test in all cases: NCI-60 one-dose screen, 48 h (100 = growth as untreated, 0 = no growth, -100 = all killed)
Conditions in all cases: 10 µM unless noted
T-47D breast = test system: T-47D breast
BT-549 breast = test system: BT-549 breast
MDA-MB-435 melanoma = test system: MDA-MB-435 melanoma
SW-620 colon = test system: SW-620 colon
MCF7 breast = test system: MCF7 breast
HCT-116 colon = test system: HCT-116 colon
HCC-2998 colon = test system: HCC-2998 colon
KM12 colon = test system: KM12 colon

Measured: growth

CCNC(=O)C1CCCN1C(=O)C(CCCN=C(N)N)NC(=O)C(CC(C)C)NC(=O)C(CC(C)C)NC(=O)C(Cc1ccc(O)cc1)NC(=O)C(CO)NC(=O)C(Cc1c[nH]c2ccccc12)NC(=O)C(Cc1cnc[nH]1)NC(=O)C1CCC(=O)N1 (centres undefined)
inactive: T-47D breast 104% | BT-549 breast 113% | MDA-MB-435 melanoma 105% | SW-620 colon 89.4% | MCF7 breast 86.1% | HCT-116 colon 95.2% | HCC-2998 colon 94.4% | KM12 colon 104%

O=C1CCC(=O)N1Cc1ccccc1
inactive: T-47D breast 113% | BT-549 breast 111% | MDA-MB-435 melanoma 99.4% | SW-620 colon 100% | MCF7 breast 91.5% | HCT-116 colon 98.6% | HCC-2998 colon 101% | KM12 colon 96.4%

CCC(C)NCC(=O)O (centres undefined)
inactive: T-47D breast 86.3% | BT-549 breast 110% | MDA-MB-435 melanoma 101% | SW-620 colon 105% | MCF7 breast 103% | HCT-116 colon 99.9% | HCC-2998 colon 101% | KM12 colon 105%

C[N+](C)(C)c1ccc(CC2c3ccccc3-c3ccccc32)cc1
inactive: T-47D breast 51.1% | BT-549 breast 59.2% | MDA-MB-435 melanoma 90.4% | SW-620 colon 86.2% | MCF7 breast 84.1% | HCT-116 colon 73.3% | HCC-2998 colon 88.8% | KM12 colon 77%

O=C(CCC(=O)OC1CCCC1)OC1CCCC1
inactive: T-47D breast 94.1% | BT-549 breast 99.9% | MDA-MB-435 melanoma 100% | SW-620 colon 103% | MCF7 breast 95.2% | HCT-116 colon 109% | HCC-2998 colon 101% | KM12 colon 102%

CC(C(=O)n1cc(-c2ccccc2)c(-c2ccccc2)c1)c1ccccc1 (centres undefined)
inactive: T-47D breast 93.4% | BT-549 breast 117% | MDA-MB-435 melanoma 104% | SW-620 colon 111% | MCF7 breast 100% | HCT-116 colon 99.8% | HCC-2998 colon 104% | KM12 colon 105%

COc1cc(/C=C\c2cc(OC)c(OC)c(OC)c2)cc(N/C=C\C(=O)c2c[nH]c3ccccc23)c1OC
inactive: BT-549 breast 41.2% | MDA-MB-435 melanoma 29.1% | HCC-2998 colon 83.2% | KM12 colon 49.2%
active: T-47D breast -5.64% | SW-620 colon -76% | MCF7 breast 4.09% | HCT-116 colon -82.9%

CC(=O)Nc1ccc2c(c1)/C(=C\C=C/c1ccc([N+](C)(C)C)cc1)c1ccccc1-2
inactive: T-47D breast 41.4% | BT-549 breast 94.6% | MDA-MB-435 melanoma 96% | SW-620 colon 99% | MCF7 breast 60.4% | HCT-116 colon 70.3% | HCC-2998 colon 114% | KM12 colon 97.1%

CCn1cc(C2NC(=O)c3cc(F)ccc3N2)c2cccc(Cl)c21 (centres undefined)
inactive: T-47D breast 58.3% | BT-549 breast 26.9% | SW-620 colon 20.8% | MCF7 breast 15.5% | KM12 colon 19.2%
active: MDA-MB-435 melanoma -31.7% | HCT-116 colon 8.12% | HCC-2998 colon 7.64%

COc1ccc(NC(=O)CSc2nc3ccccc3c(=O)n2-c2ccccc2C(F)(F)F)c(OC)c1OC
inactive: T-47D breast 95.1% | BT-549 breast 99.8% | MDA-MB-435 melanoma 107% | SW-620 colon 95.3% | MCF7 breast 97.8% | HCT-116 colon 98.3% | HCC-2998 colon 118% | KM12 colon 101%

Cc1nn(-c2ccc(Cl)cc2)c(=O)n1CCOc1ccccc1Cl
inactive: T-47D breast 79.5% | BT-549 breast 94.4% | MDA-MB-435 melanoma 107% | SW-620 colon 103% | MCF7 breast 98.3% | HCT-116 colon 74% | HCC-2998 colon 106% | KM12 colon 101%

CC(Br)C(O)c1cc2c(cc1Br)OCO2 (centres undefined)
inactive: T-47D breast 100% | BT-549 breast 96.6% | MDA-MB-435 melanoma 110% | SW-620 colon 104% | MCF7 breast 93% | HCT-116 colon 101% | HCC-2998 colon 111% | KM12 colon 108%

Cc1cc(Nc2nc(C(=O)Nc3ccccc3)nc3ccccc23)n[nH]1
inactive: T-47D breast 47% | BT-549 breast 50.6% | MDA-MB-435 melanoma 64.9% | SW-620 colon 77.5% | MCF7 breast 72.1% | HCT-116 colon 45.6% | HCC-2998 colon 84.3% | KM12 colon 28%

CCC(c1ccc(OC)cc1)C(CC)c1ccc(OCC[N+](C)(C)C)cc1 (centres undefined)
inactive: T-47D breast 62.7% | BT-549 breast 57.2% | MDA-MB-435 melanoma 59.8% | SW-620 colon 70.6% | MCF7 breast 56.9% | HCT-116 colon 89.6% | HCC-2998 colon 39.3% | KM12 colon 49.4%

O=C(Nc1cc(C(F)(F)F)cc(C(F)(F)F)c1)Nc1ccc(OCc2nnc(-c3ccc(Cl)cc3)o2)c(F)c1
active: MDA-MB-435 melanoma 9.18% | MCF7 breast 6.03% | HCT-116 colon 7.81%
inactive: T-47D breast 13.2% | BT-549 breast 22.8% | SW-620 colon 22.8% | HCC-2998 colon 20.3% | KM12 colon 13.7%

CCSc1nnc(NC(=O)Cc2ccc(Cl)cc2)s1
inactive: T-47D breast 96.2% | BT-549 breast 109% | MDA-MB-435 melanoma 98.9% | SW-620 colon 109% | MCF7 breast 101% | HCT-116 colon 105% | HCC-2998 colon 84.9% | KM12 colon 96.9%

CCn1cc(C(=O)O)c(=O)c2cc(F)c(N3CCN(S(=O)(=O)c4cccc5ccccc45)CC3)cc21
inactive: MDA-MB-435 melanoma 11.4% | SW-620 colon 22.8% | MCF7 breast 14.6% | HCC-2998 colon 31.6% | KM12 colon 11.7%
active: T-47D breast 5.29% | BT-549 breast -4.35% | HCT-116 colon 5.45%

CC(C)(C)OC(=O)N[C@@H](Cc1ccccc1)C(=O)N(Cc1ccccc1)C1(C(=O)NCc2ccccc2)CCN(Cc2ccccc2)CC1
inactive: T-47D breast 38% | BT-549 breast 71% | MDA-MB-435 melanoma 41% | SW-620 colon 22.9% | MCF7 breast 25.2% | HCT-116 colon 20.9% | HCC-2998 colon 47% | KM12 colon 18.7%

COc1ccc(N=C2NN=C(c3ccc(F)cc3)CS2)cc1OC
inactive: T-47D breast 86.7% | BT-549 breast 108% | MDA-MB-435 melanoma 83.3% | SW-620 colon 98.6% | MCF7 breast 104% | HCT-116 colon 96.1% | HCC-2998 colon 98.1% | KM12 colon 99.2%

NC(=O)NC(=O)/C=C/C(=O)OCCCl
inactive: T-47D breast 69% | BT-549 breast 106% | MDA-MB-435 melanoma 101% | SW-620 colon 102% | MCF7 breast 92.2% | HCT-116 colon 104% | HCC-2998 colon 99.8% | KM12 colon 110%

O=C(CCCn1c2c(sc3ccccc32)c(=O)n2nnc(-c3ccccc3)c12)NCCc1cnc[nH]1
inactive: BT-549 breast 72.2% | HCC-2998 colon 25.7%
active: T-47D breast -25.4% | MDA-MB-435 melanoma -95.1% | SW-620 colon -84.5% | MCF7 breast -100% | HCT-116 colon -100% | KM12 colon -63%

CN(C)c1ccc(C2CC(c3ccccc3)=NN2/C=C2\SC(=O)NC2=O)cc1 (centres undefined)
inactive: T-47D breast 86.7% | BT-549 breast 87% | MDA-MB-435 melanoma 83.1% | SW-620 colon 83.9% | MCF7 breast 65.4% | HCT-116 colon 85.9% | HCC-2998 colon 101% | KM12 colon 82.2%

CCC1CCc2nc3sc(C(=O)Nc4ccccc4F)c(N)c3cc2C1 (centres undefined)
inactive: T-47D breast 87.4% | BT-549 breast 76% | SW-620 colon 36.4% | MCF7 breast 18.9% | HCT-116 colon 63.8% | HCC-2998 colon 91.6% | KM12 colon 35.3%
active: MDA-MB-435 melanoma -15.5%

COc1ccc([N+](=O)[O-])c(/C=C/C(=O)c2ccccn2)c1
active: HCT-116 colon 1.9%
inactive: T-47D breast 91.8% | BT-549 breast 94.2% | MDA-MB-435 melanoma 94.5% | SW-620 colon 16.9% | MCF7 breast 67% | HCC-2998 colon 120% | KM12 colon 84.5%

CC(C)N(Cc1ccc(CN(C(=O)CCl)C(C)C)cc1)C(=O)CCl
active: T-47D breast -14.8% | SW-620 colon 2.78% | HCT-116 colon -67.4%
inactive: BT-549 breast 18.6% | MDA-MB-435 melanoma 27.2% | MCF7 breast 23.8% | HCC-2998 colon 93.8% | KM12 colon 41.1%

COc1cccc(/C=C/C(=O)c2sc(Nc3ccc(O)cc3)nc2C)c1
inactive: T-47D breast 90.8% | BT-549 breast 14.6% | MDA-MB-435 melanoma 88.4% | SW-620 colon 110% | MCF7 breast 72.2% | HCT-116 colon 87.4% | HCC-2998 colon 105% | KM12 colon 78.4%

COc1cc(NC(=O)c2cc3ccccc3nc2Nc2ccc(F)cc2)cc(OC)c1OC
inactive: T-47D breast 22.1% | BT-549 breast 30.7% | MDA-MB-435 melanoma 27% | SW-620 colon 54.4% | MCF7 breast 24.2% | HCT-116 colon 35.8% | HCC-2998 colon 65.9% | KM12 colon 42.7%

CCN(CC)S(=O)(=O)c1ccc2[nH]c(=O)cc(C(=O)Nc3ccc(OC)cc3OC)c2c1
inactive: T-47D breast 101% | BT-549 breast 136% | MDA-MB-435 melanoma 108% | SW-620 colon 108% | MCF7 breast 99.6% | HCT-116 colon 97.3% | HCC-2998 colon 75.3% | KM12 colon 110%
